# In the supplement of paper PMC3334620:
# In all, about 33,000 sequences were measured (“E-score (-0.5 to 0.5)”: median about -0.053, highest 2% from about 0.37 on). The entries come from a sample that favours the highest values as a whole.
# Biological target: Hap1 (UniProt P0CE41)
# Assay: PBM E-score (8-mer binding enrichment) (E-score (-0.5 to 0.5)); higher = stronger / more preferred TF binding
# Details: protein concentration: 200 nM; construct: GST-DNA-binding domain
# Procedure, shortened: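 Masliner-normalised scans of fluorescent anti-GST signal were the basis for scoring. That signal came from GST-tagged yeast transcription factors applied at about 100-200 nM to double-stranded universal all-10-mer Agilent arrays on fresh or once-stripped slides. Each ungapped eight-base word, pooled with its reverse complement, received an E-score from the Universal PBM Analysis Suite.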
# Chain of UniProt P0CE41 (P0CE41 whole entry): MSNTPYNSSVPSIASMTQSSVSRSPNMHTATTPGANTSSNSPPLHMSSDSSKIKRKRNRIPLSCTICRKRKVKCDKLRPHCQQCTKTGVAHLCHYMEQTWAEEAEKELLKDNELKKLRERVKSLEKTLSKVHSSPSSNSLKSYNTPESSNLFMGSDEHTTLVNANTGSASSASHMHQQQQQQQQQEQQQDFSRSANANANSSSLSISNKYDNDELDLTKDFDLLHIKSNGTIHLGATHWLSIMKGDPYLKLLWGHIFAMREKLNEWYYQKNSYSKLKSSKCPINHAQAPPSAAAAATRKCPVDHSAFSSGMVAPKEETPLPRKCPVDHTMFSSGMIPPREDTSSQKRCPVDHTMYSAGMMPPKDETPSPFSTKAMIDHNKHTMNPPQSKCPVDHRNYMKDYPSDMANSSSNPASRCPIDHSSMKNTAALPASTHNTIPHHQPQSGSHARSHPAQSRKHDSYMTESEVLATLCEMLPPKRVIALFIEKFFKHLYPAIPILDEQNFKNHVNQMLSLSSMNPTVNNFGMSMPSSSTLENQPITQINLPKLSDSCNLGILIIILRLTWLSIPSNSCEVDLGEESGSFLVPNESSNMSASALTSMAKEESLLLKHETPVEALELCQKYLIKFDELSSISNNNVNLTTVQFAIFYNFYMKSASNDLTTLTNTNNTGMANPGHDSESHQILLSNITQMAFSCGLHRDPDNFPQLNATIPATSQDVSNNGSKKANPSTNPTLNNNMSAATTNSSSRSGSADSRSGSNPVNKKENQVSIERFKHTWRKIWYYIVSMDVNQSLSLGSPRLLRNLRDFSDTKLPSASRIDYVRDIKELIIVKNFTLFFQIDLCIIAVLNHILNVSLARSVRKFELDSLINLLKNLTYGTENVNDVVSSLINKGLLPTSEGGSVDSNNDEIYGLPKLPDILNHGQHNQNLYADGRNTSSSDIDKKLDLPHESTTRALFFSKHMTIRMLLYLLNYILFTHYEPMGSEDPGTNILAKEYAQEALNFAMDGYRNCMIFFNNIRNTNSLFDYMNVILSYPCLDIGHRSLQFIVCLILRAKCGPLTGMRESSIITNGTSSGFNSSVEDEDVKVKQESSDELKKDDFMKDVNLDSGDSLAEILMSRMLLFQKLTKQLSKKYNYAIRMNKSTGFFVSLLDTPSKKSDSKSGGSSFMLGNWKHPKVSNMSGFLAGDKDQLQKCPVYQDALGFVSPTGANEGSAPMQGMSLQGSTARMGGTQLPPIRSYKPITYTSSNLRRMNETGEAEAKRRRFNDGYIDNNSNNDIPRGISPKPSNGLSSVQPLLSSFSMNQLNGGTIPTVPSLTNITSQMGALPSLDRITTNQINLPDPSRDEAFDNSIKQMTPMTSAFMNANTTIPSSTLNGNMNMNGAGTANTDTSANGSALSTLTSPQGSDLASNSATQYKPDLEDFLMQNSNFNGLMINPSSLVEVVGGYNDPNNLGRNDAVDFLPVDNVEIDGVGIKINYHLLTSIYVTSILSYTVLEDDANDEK
row,Sequence,PBM E-score
1,GTCCTACA,0.145
2,CGTTTTAG,-0.114
3,AGCGGAGA,0.276
4,TGAGCCAA,-0.233
5,AGATTACA,0.0437
6,GTTTCCAA,-0.238
7,TCACCGCA,0.0366
8,CAACGGAA,0.285
9,CCGCCTTA,-0.0179
10,ACAGATCA,-0.0146
11,AACGGTAA,0.186
12,ACTTCGGA,0.403
13,ACCTTGAG,-0.113
14,ATCTCTCC,-0.0103
15,CGAAATAA,0.182
16,CTCACACC,-0.15
17,CACCGGAA,0.398
18,AGTTGCGC,0.0784
19,CAAGGGGA,-0.0784
20,AACCCCCG,0.262
21,CCGATACG,0.42
22,AAAGACAC,-0.0224
23,AGGTCCAG,-0.0779
24,AGCCGGCA,0.334
25,CACCACGC,-0.201

row,Sequence,PBM E-score
1,ATGCGGAG,0.222
2,ACCCTGTA,-0.0405
3,ATATATCC,0.399
4,TGAGTTAA,-0.188
5,ATACGTTA,-0.106
6,CCCCGACA,0.302
7,CCGGCCGC,0.299
8,CCGGGGTA,0.301
9,CTCCGTAA,0.296
10,GTTCCATA,-0.0357
11,ATACTCCG,0.407
12,AACTAACA,-0.0716
13,AATCCGCA,0.247
14,CATCTTTC,-0.224
15,GACCCCGA,0.285
16,AGTCCTAT,-0.0943
17,AACGATAG,0.118
18,CAGGACCG,-0.00407
19,GTTTCGTA,0.11
20,TACCGATA,0.378
21,AAATAACC,0.0225
22,GCCAATAA,-0.0084
23,TACCGAGA,0.209
24,CACGGATA,0.298
25,TATCCGAA,0.364

row,Sequence,PBM E-score
1,GGAGTTAC,0.393
2,CAGGTGTA,-0.199
3,CGAGGCCA,0.022
4,AACGGCCA,0.183
5,AGATTCTG,-0.14
6,GGCCGAGA,0.401
7,CGATTTAC,0.149
8,AGACGGCA,-0.0262
9,ACGATTGG,-0.123
10,ACTACGGA,0.238
11,AGAGGAGA,-0.242
12,AAGCTCAA,-0.167
13,GAAAGGGA,-0.0702
14,TCTCCGCA,0.299
15,GACCGGGC,0.331
16,CCGGCGGC,0.364
17,AGGAATTA,0.17
18,ATCAGAGC,-0.0942
19,CAGCGCGC,0.057
20,ACCAAGCG,0.0447
21,AAAATTAT,0.122
22,AGCTCGGC,0.354
23,AACCGAGC,0.371
24,CCGGAGAC,0.373
25,AAAGCCCG,0.374

row,Sequence,PBM E-score
1,GACACGTA,-0.194
2,ACCACTTA,-0.00971
3,CTTCGGCC,0.309
4,AAAGGAGC,-0.141
5,ACGGACGG,0.244
6,GAGTGTGA,-0.176
7,CGGAAGTC,0.305
8,TCGAGAAA,-0.271
9,GCAACCCC,0.0182
10,CCTTTGGA,-0.215
11,GCTATAGC,0.0502
12,CAACTCCC,0.0886
13,GATTTTGC,-0.0335
14,ACACCCGA,0.305
15,CGCATCCA,-0.0122
16,CCGCCGAG,0.352
17,AATTACCG,0.374
18,GCTCTAAC,0.0397
19,TGCCGGAA,0.365
20,GGCCGGCC,0.367
21,AGTTCCGG,0.394
22,CCGCCCGG,0.411
23,GAAAGAGC,-0.138
24,CGGTTAAC,0.203
25,ATTGCCGC,0.0752

row,Sequence,PBM E-score
1,TCCGGGAA,0.376
2,AACCGGAC,0.369
3,ATTTCCAG,0.129
4,ACTGCTAG,-0.267
5,AGTCTTCC,-0.0885
6,ATCGCCCG,0.372
7,ACGCCCGA,0.371
8,ACCGGAAA,0.417
9,AGCGGTAA,0.247
10,TACCGCAA,0.08
11,ATTATCGA,-0.0673
12,CGCGATAA,0.115
13,AATCCGGC,0.37
14,AAGCTCCT,-0.0999
15,ACCGCCGG,0.365
16,CGGAAGTA,0.38
17,CGTTGCAC,0.065
18,ATTTACCA,0.0182
19,ACCTGAAT,-0.104
20,ACCGGGGA,0.284
21,AATCCGGT,0.418
22,CTTGCCGA,0.0417
23,GACCGATA,0.434
24,CCAAGCTA,-0.112
25,AATCATTC,-0.0493

row,Sequence,PBM E-score
1,GTGTCCCA,0.0086
2,GAAGTGGC,-0.0295
3,GTCGGGGA,0.301
4,CTTCCCGA,0.143
5,ATCACCGC,0.234
6,CCATAGGA,-0.258
7,GAATCCGA,0.307
8,CCCGTTAA,0.297
9,ACCGGTAC,0.334
10,AGTCAAAG,-0.13
11,GCCGGTAA,0.422
12,ACTCCCAG,-0.0473
13,CCGTTATA,0.311
14,GAATCCGC,0.179
15,CTACATGA,-0.187
16,GCTCAGTA,-0.239
17,ACTGGGGA,-0.016
18,GCGGCAAA,0.202
19,CCCCGTGC,0.269
20,ATGCCGGA,0.4
21,GATGGTGC,-0.29
22,CGTTTGAA,-0.061
23,ACCATGAG,-0.129
24,AGGACCCG,0.218
25,GGCGGAAC,0.257

row,Sequence,PBM E-score
1,GCAAGGAC,-0.115
2,CAGCATTC,-0.162
3,AACCAGCG,0.0362
4,GACAATGA,-0.102
5,CGGGGTTC,0.211
6,GGATATAA,0.382
7,ATTTCTGG,-0.13
8,ACCGATAT,0.43
9,AGCCGATG,0.233
10,AACACCGA,0.446
11,GCCTGCAC,-0.137
12,GCGACCGA,0.253
13,GTCACGGA,0.371
14,CATCGGAC,0.401
15,CCAAATGA,0.00146
16,CGTCGGAA,0.306
17,GCCGCTTA,0.073
18,AGCGGCGG,0.291
19,CCCTCGGA,0.373
20,CCAGGTTC,-0.153
21,ATCTCCCG,0.263
22,ACCTCGGC,0.377
